We go through 56 compounds from PMC4336329 (PLoS ONE, 2015).

Screen size: about 310,000 compounds; about 14,000 (4.5%) showed an effect of 50% or more. Effects have a minus sign here. The sample holds strong results, similar compounds and a random draw of the others, so the mix is not that of the screen.
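Note: peak tail current of the secondary pulse compared with the same well before compound.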

human ether-à-go-go-related gene (hERG) potassium channel, sequence (Q12809 whole entry, looked up): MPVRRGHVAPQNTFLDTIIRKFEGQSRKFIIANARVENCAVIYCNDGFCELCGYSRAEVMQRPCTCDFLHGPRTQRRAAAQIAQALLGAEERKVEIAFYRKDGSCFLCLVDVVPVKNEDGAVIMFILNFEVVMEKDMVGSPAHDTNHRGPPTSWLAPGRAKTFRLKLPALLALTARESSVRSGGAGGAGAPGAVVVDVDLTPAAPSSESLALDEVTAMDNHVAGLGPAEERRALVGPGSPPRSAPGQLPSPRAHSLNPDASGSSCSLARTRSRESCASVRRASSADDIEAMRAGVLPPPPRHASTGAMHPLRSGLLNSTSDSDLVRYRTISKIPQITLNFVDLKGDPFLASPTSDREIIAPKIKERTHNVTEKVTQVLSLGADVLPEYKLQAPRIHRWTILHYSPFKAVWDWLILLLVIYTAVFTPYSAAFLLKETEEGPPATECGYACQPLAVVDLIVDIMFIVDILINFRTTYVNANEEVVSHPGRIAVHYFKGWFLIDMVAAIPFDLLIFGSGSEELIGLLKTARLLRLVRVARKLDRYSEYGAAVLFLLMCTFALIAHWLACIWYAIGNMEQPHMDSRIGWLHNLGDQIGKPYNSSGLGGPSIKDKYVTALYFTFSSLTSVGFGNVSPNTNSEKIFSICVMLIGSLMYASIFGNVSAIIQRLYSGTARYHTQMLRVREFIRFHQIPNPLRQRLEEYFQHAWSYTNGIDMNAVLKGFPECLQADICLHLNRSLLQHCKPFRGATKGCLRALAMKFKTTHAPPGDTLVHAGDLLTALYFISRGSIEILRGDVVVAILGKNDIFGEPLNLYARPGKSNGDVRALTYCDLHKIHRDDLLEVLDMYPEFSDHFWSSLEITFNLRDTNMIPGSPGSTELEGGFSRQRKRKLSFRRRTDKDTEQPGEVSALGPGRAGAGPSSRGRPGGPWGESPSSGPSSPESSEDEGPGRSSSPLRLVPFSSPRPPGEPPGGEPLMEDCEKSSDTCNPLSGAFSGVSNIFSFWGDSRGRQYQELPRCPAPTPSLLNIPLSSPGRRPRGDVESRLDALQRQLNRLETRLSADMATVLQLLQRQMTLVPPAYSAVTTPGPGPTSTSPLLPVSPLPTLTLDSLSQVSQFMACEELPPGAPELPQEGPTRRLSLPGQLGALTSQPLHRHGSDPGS

The assay concerns the target human ether-à-go-go-related gene (hERG) potassium channel (human, UniProt Q12809). In words: primary screen, population patch clamp on CHO cells stably expressing hERG; higher = less effect of the substance.
Regarding `Clc1ccccc1-c1nnc2sc(-c3ccco3)nn12`, the “hERG current change (%, negative = inhibition) at 10uM” value worked out at -21.8%.

On to `COc1ccc([N+](=O)[O-])cc1NC(=O)Cn1ccc(C(F)(F)F)n1`, for which the “hERG current change (%, negative = inhibition) at 10uM” value is reported as 13.3%. To `Cc1ccc2nc(N3CC(C)OC(C)C3)nc(-c3ccccc3)c2c1` (centres unmarked) belongs 5.88%; to `CCCCCCN1CC(=O)N2Cc3[nH]c4ccccc4c3C[C@H]2C1=O`, -9.11%. Take `CC(C)(C)OC(=O)N1CCC(c2c(C(=O)N3CCN(C(=O)c4ccco4)CC3)cnn2-c2ccc(F)cc2F)CC1`: the “hERG current change (%, negative = inhibition) at 10uM” value is given as -19.6%. Next, `O=C(Nc1ccc(C(F)(F)F)cc1)c1csc(-c2ccncc2)n1`: -25.4%. To `O=C(NCCCN1CCOCC1)c1cccc(S(=O)(=O)Nc2ccc(F)cc2)c1` belongs -23.3%. To `Cc1ccc(C)c(N2CCN(C(=O)Nc3ccc4c(c3)N(C)C(=O)CS4)CC2)c1` belongs -21.8%.

With `C/C(CCc1ccc2c(c1)OCO2)=N\NC(=S)NC(C)C`, the “hERG current change (%, negative = inhibition) at 10uM” value is -59.4%. To `CCOC(=O)N1CCN(C(=O)c2cc(S(=O)(=O)N3CCc4ccccc43)ccc2OC)CC1` belongs -52.1%; to `COc1ccc(OC)c(C(=O)NC(CC(N)=O)c2ccc(N3CCC(Cc4ccccc4)CC3)c([N+](=O)[O-])c2)c1` (centres unmarked), -5.07%. Regarding `CCc1ccc2nc(SCC(=O)Nc3nnc(C)s3)c(C)cc2c1`, the “hERG current change (%, negative = inhibition) at 10uM” value stood at 16%. Take `O=C(Cc1ccc(Cl)cc1)Nc1ccccc1N1CCOCC1`: the “hERG current change (%, negative = inhibition) at 10uM” value was 5.94%. Next, `CN1CCN(C2Cc3ccccc3Sc3ccc(Cl)cc32)CC1.O=C([O-])/C=C\C(=O)[O-]` (centres unmarked): -65.9%; `O=C(O)c1cc(N2C(=O)C3CC=CCC3C2=O)ccc1NCc1cccnc1` (centres unmarked): 15%; `Cc1ccc(OCC(=O)N2CCC(N3CCCCCC3)CC2)cc1`: -28.3%. Next, `CCN(Cc1nc(-c2ccc(OC)c(OC)c2)no1)C(=O)c1ccc2c(c1)OCO2`: 5.32%; `CC(=NCCC1=CCCCC1)c1c(O)n(-c2ccccc2)c(=O)[nH]c1=O`: 4.58%. In the case of `O=C(Cc1ccc(F)cc1)NC1CCS(=O)(=O)C1` (centres unmarked), the “hERG current change (%, negative = inhibition) at 10uM” value was determined as 9.36%. Next, `CC(CCc1ccccc1)NCc1ccncc1` (centres unmarked): -8.72%. Next, `Cc1ccc(SCCC(=O)Nc2ccccc2Br)cc1`: 12.8%; `Cc1ccc(C(O)(C(=O)NNc2ccc3ccccc3[nH+]2)c2ccc(C)cc2)cc1.[Cl-]`: 12.9%; `CCc1cc(=O)oc2cc(C)cc(OCC(=O)NCCCN3CCOCC3)c12`: -11.1%. To `COc1ccc(Br)cc1CN1CCCC(C(=O)N2CCCCCC2)C1.O=C(O)C(=O)O` (centres unmarked) belongs -62.4%; to `CS(=O)(=O)c1ccc(-c2cc(Br)sc2-c2ccc(F)cc2)cc1`, 16.4%; to `CC(=O)Oc1ccc(/C(C)=N\N2CCN(Cc3ccc(Cl)cc3)CC2)cc1`, -36.8%. For the compound `COc1ccccc1CNCC(O)(c1ccc(Cl)cc1)c1ccc(Cl)cc1`, the “hERG current change (%, negative = inhibition) at 10uM” value is recorded as -13.7%. On to `Cc1cc(-c2ccccc2)oc(=O)c1NC(=O)c1ccccc1`, for which the “hERG current change (%, negative = inhibition) at 10uM” value was 3.11%. Next, `CN(Cc1c(C(=O)N2CCc3ccccc3C2)nc2ccc(Cl)cn12)C(C1CC1)C1CC1`: -45.9%; `CCOc1ccc(CN(C)C(=O)CNC(=O)c2ccc(Br)o2)cc1OC`: -2.55%. To `O=C(CN1CCCCC1)N=Nc1c(O)[nH]c2ccccc12` belongs 4.68%; to `CCOC(=O)c1c(C)oc2c1cc(NS(=O)(=O)c1ccc(C(=O)O)cc1)c1ccccc12`, -60.7%; to `CCN(CC)c1ccc(N)cc1S(=O)(=O)Nc1ccc(OC)cc1`, -4.91%. Next, `O=C(O)c1cc(-c2cccs2)nc2ccc(F)cc12`: 13.2%.

Turning to `CCN(CC)C(=O)CSc1nnnn1-c1ccc(F)c(Cl)c1`, the “hERG current change (%, negative = inhibition) at 10uM” value is on record as -3.28%. Next, `CCOc1ccccc1N1CCN(C(=O)c2csc(C)c2CC)CC1`: -8.41%; `COc1ccc(CC2(CO)CCN(S(=O)(=O)c3c(C)nn(C)c3Cl)CC2)cc1`: 14.7%; `CSc1ccc(S(=O)(=O)N2CCC(C(=O)Nc3ccccc3C(F)(F)F)CC2)cc1`: 7.69%.

As to `O=C(CNC(=O)c1ccccc1)NCC(=O)OCc1ccc(Cl)cc1`, the “hERG current change (%, negative = inhibition) at 10uM” value is on record as -29.3%.

With `C[C@@H]1CC=C[C@H]2[C@H]1C(=O)N(Cc1ccccc1)[C@H]2c1ccc(-c2ccc(F)cc2)cc1F`, the “hERG current change (%, negative = inhibition) at 10uM” value is listed as -0.198%. Next, `O=C(c1ccc(F)cc1)N1CCN(c2ncccn2)CC1`: -1.2%. For `O=C(CN1C(=O)C(=O)N(C2CCCC2)C1=O)NCCc1ccc(Cl)cc1Cl`, the “hERG current change (%, negative = inhibition) at 10uM” value worked out at 10.4%.

`COc1ccc(CCNS(=O)(=O)c2ccc(-n3cnnn3)cc2)cc1OC`: the “hERG current change (%, negative = inhibition) at 10uM” value was determined as -26%.

Take `CN(C)C/C=C/C(O)(c1ccccc1)c1ccccc1`: the “hERG current change (%, negative = inhibition) at 10uM” value is on record as -61.5%.

For the compound `COc1ccc([C@H]2CC(=O)C=C(c3ccnc4ccc(Cl)cc34)C2)cc1`, the “hERG current change (%, negative = inhibition) at 10uM” value is -57.6%.

As for `COc1cccc(C(=O)NCc2ccc3c(c2)OCO3)c1OC`, the “hERG current change (%, negative = inhibition) at 10uM” value was 16.3%. To `CCOC(=O)C(CCCCCOc1ccc([N+](=O)[O-])cc1)C(=O)OCC` belongs -50.4%.

Consider `COc1ccc(C2C(C(=O)OCC(=O)N3CCCCC3)CCC(=O)N2c2ccc(OC)cc2)cc1` (centres unmarked), for which the “hERG current change (%, negative = inhibition) at 10uM” value is on record as -13.3%.

Take `O=C(CN1CCC(Cc2ccccc2)CC1)N1CCc2ccccc2C1`: the “hERG current change (%, negative = inhibition) at 10uM” value was -69.3%. Next, `c1nc(N2CCOCC2)c2c3c(sc2n1)CCCC3`: -7.14%; `Clc1nc(-c2ccccc2)ncc1Oc1ccccc1`: 14.6%; `CCOc1ccc(C(=O)CC(=O)C(=O)NCCc2ccc(OC)c(OC)c2)cc1`: -10%. Next, `CCOC(=O)CCCCC(=O)c1[nH]c(=O)[nH]c1C[n+]1ccccc1.[Cl-]`: 26.4%. With `Cc1[nH]n(-c2ccccc2)c(=O)c1C=NCc1ccco1`, the “hERG current change (%, negative = inhibition) at 10uM” value turned out to be -10.7%. To `O=C(CN1CCN(CC(=O)Nc2ccccc2Cl)CC1)Nc1ccc(F)c(F)c1` belongs -78.2%.

For the compound `CCN(CC1CCCN(CCc2cccc(F)c2)C1)C(=O)c1ccc(CSC)o1` (centres unmarked), the “hERG current change (%, negative = inhibition) at 10uM” value is listed as -74.5%.
